# Experimental data: the supplement of paper PMC12024529
# System: HEK293 WT BDD-FVIII-Gluc
# Assay: secreted FVIII-Gluc luciferase Z-score vs DMSO control; higher = more FVIII-Gluc secretion
# Conditions: 5 µM
# Experimental: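 Natural plant-compound library (480 compounds, ST catalogue IDs) screened on HEK293 cells stably expressing WT BDD-FVIII-Gaussia luciferase fusion at 5 µM. Secreted Gluc activity in the medium is given as a Z-score relative to DMSO controls.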
row,SMILES,secreted FVIII-Gluc luciferase Z-score
1,O=c1c(O)c(-c2ccc(O)c(O)c2)oc2c(O[C@@H]3O[C@H](CO)[C@@H](O)[C@H](O)[C@H]3O)c(O)cc(O)c12,1.19
2,C=CC1CN2CCC1CC2C(O)c1ccnc2ccc(OC)cc12 (centres undefined),-0.00699
3,CCCCC/C=C\C/C=C\C/C=C\C/C=C\CCCC(=O)O,0.604
4,COc1ccc(-c2oc3ccccc3c(=O)c2O)cc1,-1.09
5,COc1ccc2c(c1OC)C(Cc1ccccc1)N1CCc3cc4c(cc3C1C2)OCO4 (centres undefined),0.496
6,COc1ccc(-c2cc(=O)c3c(O)cc(O)cc3o2)cc1,0.381
7,c1coc(CNc2ncnc3nc[nH]c23)c1,0.193
8,CN1C(=O)CC[C@H]1c1cccnc1,-0.0585
9,NCC1OC(OC2C(CO)OC(OC3C(O)C(N)CC(N)C3OC3OC(CO)C(O)CC3N)C2O)C(N)C(O)C1OC1OC(CO)C(O)C(O)C1O (centres undefined),1.54
10,NC(=O)NCCC[C@H](N)C(=O)O,-0.102
11,N[C@H](CCC(=O)O)C(=O)O,-0.453
12,CC(=O)OC1CCC2(C)C(CCC3(C)C2C(=O)C=C2C4CC(C)(C(=O)OCCN5CCCCC5)CCC4(C)CCC23C)C1(C)C (centres undefined),0.64
13,COc1ccc2c(c1OC)C(=O)O[C@@H]2[C@H]1c2c(cc3c(c2OC)OCO3)CCN1C,-0.0362
14,COC1C(O)C(O)C(O)C(O)C1O (centres undefined),0.358
15,COc1cc(CNC(=O)CCCCCCC(C)C)ccc1O,-0.541
16,CC[C@]12CCCN3CCc4c(n(c5ccccc45)C(=O)C1)C32 (some centres undefined),0.363
17,O=c1cc(-c2ccccc2)oc2c1ccc1ccccc12,0.373
18,C=C[C@@]1(C)C=C2CC[C@@H]3[C@](C)(CCC[C@@]3(C)C(=O)O)[C@H]2CC1,-0.481
19,CC[C@@H]1OC(=O)[C@@H](C)[C@H](O[C@H]2C[C@@](C)(OC)[C@@H](O)[C@H](C)O2)C(C)[C@H](O[C@H]2O[C@@H](C)C[C@@H](N(C)C)[C@@H]2O)[C@@](C)(O)C[C@H](C)C(=O)[C@@H](C)[C@H](O)[C@@]1(C)O (some centres undefined),-1.17
20,CC(C)CCCC(C)C1CCC2C3CC=C4CC(O)CCC4(C)C3CCC12C (centres undefined),0.231

row,SMILES,secreted FVIII-Gluc luciferase Z-score
1,CC1(C)CC[C@]2(C(=O)O)CC[C@]3(C)C(=CCC4[C@@]5(C)CC[C@H](O)C(C)(C)C5[C@H](O)C[C@]43C)C2C1 (some centres undefined),0.207
2,O=C(O)CNC(=O)c1ccccc1,1.07
3,C=C1CCC2C(C)(CO)C(O)CCC2(C)C1C/C=C1\C(=O)OCC1O (centres undefined),-1.01
4,COc1ccccc1-c1oc2ccccc2c(=O)c1O,-0.65
5,Cc1ccc2oc(-c3ccccc3)c(O)c(=O)c2c1,1.13
6,C=CCc1ccc(O)c(OC)c1,-0.898
7,NC(Cc1c[nH]c2ccccc12)C(=O)NCC(=O)O (centres undefined),-1.06
8,COc1ccc2c(c1OC)C(Cc1ccccc1)N1CCc3cc4c(cc3C1=C2)OCO4 (centres undefined),0.115
9,CC12CCC3c4ccc(O)cc4CCC3C1CCC2=O (centres undefined),0.301
10,N[C@@H](Cc1c[nH]c2ccc(O)cc12)C(=O)O,0.43
11,COc1ccc(-c2coc3cc(OC4OC(CO)C(O)C(O)C4O)cc(O)c3c2=O)cc1 (centres undefined),-0.0597
12,COc1ccc(-c2coc3ccc(OC4OC(COC(C)=O)C(OC(C)=O)C(OC(C)=O)C4OC(C)=O)cc3c2=O)cc1 (centres undefined),-1.1
13,CC1=CC(=O)C2=C(C)CCC3C(C)C(=O)OC3C12 (centres undefined),0.0708
14,Nc1ccn(C2CC(O)C(COP(=O)(O)O)O2)c(=O)n1 (centres undefined),0.357
15,O=C(O)c1cc(O)c2c(c1)C(=O)c1cccc(O)c1C2=O,0.381
16,CO[C@H]1/C=C/O[C@@]2(C)Oc3c(C)c(O)c4c(O)c(c(C=O)c(O)c4c3C2=O)NC(=O)/C(C)=C\C=C\[C@H](C)[C@H](O)[C@@H](C)[C@@H](O)[C@@H](C)[C@H](OC(C)=O)[C@@H]1C,1.13
17,CC(=O)C1=C(O)C=C2Oc3c(C(C)=O)c(O)c(C)c(O)c3[C@]2(C)C1=O,1.04
18,COc1ccc(-c2coc3cc(O)ccc3c2=O)cc1,0.632
19,C=C1CC23C[C@@]1(O)CCC2C12C=CC(O)C(C)(C(=O)O1)C2[C@@H]3C(=O)O (some centres undefined),-0.216
